Bioassay records (PubChem BioAssay)
Shown are actives, neighbours in structure and some others; about 7.9% of the full set was active somewhere.
KB-3-1 cytotox: KB-3-1 parental cell cytotoxicity; 400,000 compounds, 1.4% hits; Potency, µM (titrated, usually from 46.1 µM), most hits filed as cytotoxic; KB-3-1 viability, CellTiter-Glo ATP luminescence, 72 h; further: on the % scale 0 is the no-effect control and ±100 the full control effect; nearly all actives have a fitted effect of over 60% in size
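Multi-concentration cytotoxicity screen in KB-3-1 cells grown in DMEM lacking phenol red with 10% FBS. After 72 h at 37 °C with compound, ATP-dependent luminescence was recorded.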
SW480 rereplic: induces DNA re-replication in SW480 colon adenocarcinoma cells; SW480 DNA re-replication, Hoechst DNA content imaging, 48 h; Potency, µM (series often up to 46.1 µM), inactives show at the top dose re-replication activation, usual class: activators; 340,000 compounds, 1.8% hits; further: % of control where 0% means no effect; nearly all actives have a fitted effect of over 55% in size
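Treated cells incubate 48 hr (37 C, 5% CO2), are stained 40 min with Hoechst, and nuclear fluorescence is enumerated; a rise in nuclei with high DNA signal marks re-replication.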
KB-V1 MDR tox: KB-V1 MDR subline cytotoxicity; KB-V1 MDR cells viability, CellTiter-Glo, 72 h; Potency, µM (doses to about 46.1 µM), most hits filed as cytotoxic; 400,000 compounds, 3.4% hits; further: on the % scale 0 is the no-effect control and ±100 the full control effect; nearly all actives have a fitted effect of over 60% in size
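Cytotoxicity via CellTiter-Glo luminescence after 72 h compound exposure at 37 degrees C. Cells: drug-selected KB-V1 line, DMEM phenol-red free plus 10% FBS. Compounds tested at multiple concentrations; normalized data fitted to concentration-effect curves.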
HT1080 IDH1KD tx: HT-1080 IDH1 knockdown cell toxicity (counter line); 360,000 compounds, 2% hits; Potency, µM (top dose mostly 46.1 µM), for inactives: top-dose activity, negative = toxicity, most hits filed as cytotoxic; HT-1080 IDH1 knockdown viability, ATP luminescence, 48 h;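 further: 0% = DMSO wells and -100% = cell-free medium wells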
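Luminescent ATP read-out (CellTiter-Glo, 10 min at room temperature) after 48 h compound exposure at 37 °C gave viability of IDH1-knockdown HT-1080 cells. Activity was normalised to DMSO and cell-free wells, then fitted as concentration-response curves.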
HT1080-NT tox: kills 2HG-producing HT-1080-NT fibrosarcoma cells. Potency, µM (top dose mostly 46.1 µM), for inactives: top-dose activity, negative = less viability, hits mostly cytotoxic. 360,000 compounds, 1.6% hits. HT-1080-NT fibrosarcoma viability, CellTiter-Glo ATP luminescence, 48 h;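 further: NT is the 2HG producing partner of a matched IDH1 knockdown line; 0% = DMSO-treated cells and -100% = media-only wells without cells; nearly all actives have a fitted effect of over 55% in size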
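Luminescent CellTiter-Glo readout after 48 hours of compound exposure at 37 degrees C defined viability of HT-1080-NT cells. Activity was normalized to DMSO wells and cell-free media wells; concentration-response curves were fitted and assigned curve classes.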
MCF10A rerep: induces DNA re-replication in MCF 10a normal breast cells. Potency, µM (series often up to 46.1 µM), for the others: at the top dose activity, positive = re-replication, actives largely listed as activators. MCF 10A DNA re-replication, Hoechst nuclear intensity, 48 h. 350,000 compounds, 2.9% hits. AID 624296; further: % of control where 0% means no effect; nearly all actives have a fitted effect of over 50% in size
Active calls of the source: *; i = inactive; ? = inconclusive; . = not tested or not shown. The call rests on the fitted dose curve; in most records, active means well fitted curve in the direction sought with a large enough effect; inconclusive means small, poorly fitted or top-dose-only effect, or another doubt; inactive means no such curve, though single readings can be large; an effect the other way counts as inactive or inconclusive. Potency means the concentration at half of the fitted maximal effect.

SMILES	KB-3-1 cytotox	SW480 rereplic	KB-V1 MDR tox	HT1080 IDH1KD tx	HT1080-NT tox	MCF10A rerep
Cc1ccc(Cl)cc1NC(=O)C[n+]1ccc(Cc2ccc([N+](=O)[O-])cc2)cc1	10.3µM*	3.2%	?	-14.7%	?	?
Oc1ccccc1CNc1ccc(Br)cn1	i	0.3%	i	11.6µM*	10.3µM*	?
Cc1ccc(C)c(NC(=O)c2ccccc2O)c1	?	?	i	?	?	?
O=C(c1ccc(Br)cc1)c1cc([N+](=O)[O-])ccc1N1CCOCC1	i	0.581µM*	4.61µM*	5.8µM*	5.17µM*	?
Cc1ccc(NC(=O)CN(c2ccc(Cl)cc2)S(=O)(=O)c2cc([N+](=O)[O-])ccc2Cl)cc1	?	?	?	-19.8%	-18.1%	?
O=C(CSc1ncc2c(n1)-c1ccccc1N(Cc1ccc(Cl)cc1)S2(=O)=O)c1ccccc1	i	.	i	.	.	.
CCN(CC)CCN1CCN(c2cncc(-c3ccc4ccccc4c3)n2)CC1	?	.	?	16.4µM*	23.1µM*	.
COc1ccc(-c2cc(C(F)(F)F)nc(S(=O)(=O)CCCC(=O)Nc3cccc(O)c3)n2)cc1OC	i	?	i	11.6µM*	18.4µM*	6.51µM*
Cc1ccccc1CN1[C@@H](Cc2ccccc2)COCCS1(=O)=O	i	-5.2%	i	6.5%	0.0%	?
CCC(C)NC(=O)Cn1c(=O)n(-c2ccc(C)c(C)c2)c(=O)c2c(C)c(C(=O)N(CC)CC)sc21 (centres undefined)	i	.	?	.	.	.
CCN(CC)c1ccc(NC(=O)c2sc3ccccc3c2Cl)cc1	i	.	i	.	.	.
CC12CCC(C)(c3nc4ccccc4nc31)C2(C)C	i	-5.4%	i	6.9%	0.0%	4.0%
Cn1c(N)c(C(=O)COC(=O)c2ccc(Cl)c(S(=O)(=O)N3CCCCC3)c2)c(=O)n(C)c1=O	i	22.1%	20.6µM*	8.3%	-2.5%	?
COc1cc2nc(SCc3ccc(C(F)(F)F)cc3)n(Cc3cccs3)c(=N)c2cc1OC	i	-21.6%	i	-1.7%	0.1%	-0.6%
COc1ccccc1N1CCN(Cc2ccc(C(=O)O)cc2)CC1	i	-6.3%	?	1.7%	0.5%	9.9%
CC1(C)OC(=O)C(=Cc2ccc(-c3ccc(S(N)(=O)=O)cc3)o2)C(=O)O1	i	?	i	?	?	18.4µM*
CCn1ncc(/C=N\NC(=O)COc2cc(C)cc(C)c2)c1C	?	?	11.6µM*	?	-1.3%	8.6%
CCCCN(C)C(=O)C1CCC(CNS(=O)(=O)c2ccc(Cl)cc2)CC1 (centres undefined)	i	.	i	.	.	.
Cc1cccc(Cn2cnc3c(cnn3-c3ccc(Cl)cc3)c2=O)c1	i	.	i	.	.	.
CCCCCCCCCCOC(=O)Cn1c(COc2ccccc2)[n+](C)c2ccccc21	i	-2.1%	i	-6.1%	-24.1%	?
COCCCN(C(=O)c1ccco1)c1nc(-c2cc(OC)ccc2OC)cs1	i	-2.2%	1.84µM*	3.6%	?	23.6%
CCOC(=O)c1sc(NC(=O)c2nc(SC)ncc2Cl)c(C(=O)OCC)c1C	i	.	i	.	.	.
Cc1cc(N2CCN(S(=O)(=O)c3ccccc3)CC2)c2ccccc2n1	i	?	?	?	?	3.66µM*
COC(=O)c1ccc(Nc2nc(-c3ccccc3Cl)nc3ccccc23)cc1	i	.	?	.	.	.
